In the library only some 7.3% were active in any assay of this set; here they are far more common.
FLuc modulator: counter-screen for miR-21 project: firefly luciferase inhibitors or activators | purified FLuc, Km substrates, luminescence inhibition | Potency, µM (titrated, usually from 57.5 µM), without a hit: top-dose activity change, negative = inhibition, actives largely listed as inhibitors | hit rate 6.9% among 360,000 | P08659 | AID 588342;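 also: plate controls were vehicle for no effect and reference inhibitor for full effect; nearly all actives have a fitted effect of over 55% in size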
Target sequence (P08659 whole entry, looked up): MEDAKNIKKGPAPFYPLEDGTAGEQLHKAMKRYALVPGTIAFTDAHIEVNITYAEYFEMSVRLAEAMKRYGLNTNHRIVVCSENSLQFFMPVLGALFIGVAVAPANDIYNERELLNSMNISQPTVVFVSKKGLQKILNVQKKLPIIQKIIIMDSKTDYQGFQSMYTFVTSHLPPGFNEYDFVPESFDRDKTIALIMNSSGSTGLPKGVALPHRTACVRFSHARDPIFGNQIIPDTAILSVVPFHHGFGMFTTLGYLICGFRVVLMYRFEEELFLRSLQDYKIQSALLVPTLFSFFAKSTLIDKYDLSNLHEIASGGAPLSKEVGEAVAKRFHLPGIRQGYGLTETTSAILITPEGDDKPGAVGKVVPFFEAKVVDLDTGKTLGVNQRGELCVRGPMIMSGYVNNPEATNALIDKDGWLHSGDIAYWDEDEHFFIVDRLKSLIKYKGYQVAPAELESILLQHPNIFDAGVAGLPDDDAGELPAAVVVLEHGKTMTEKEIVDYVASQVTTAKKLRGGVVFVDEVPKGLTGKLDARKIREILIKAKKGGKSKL
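Purified P. pyralis luciferase, 10 nM final, with Km-level 10 uM D-luciferin and 10 uM ATP in 50 mM Tris acetate pH 7.5, 10 mM Mg acetate, 0.01% Tween-20, 0.05% BSA; 6-point qHTS titration about 60 µM downward; luminescence read.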
NPC1 prom act: activators of NPC1 promoter; AID 485313; Huh7 NPC1 promoter luciferase reporter, 24 h; hit rate 2.4% among 320,000; Potency, µM (doses to about 9.22 µM), for the others: at the top dose activation, actives largely listed as activators; also: % of control where 0% means no effect; nearly all actives have a fitted effect of over 60% in size
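Cells: Huh7 expressing luciferase under the NPC1 promoter, 1500/well. Seeded 2 h, compound added, incubated 24 h at 37 °C. Luciferase reagent, 10 min ambient, then luminescence.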
SMN2 splice up: increases expression of the SMN2 splice variant. HEK293 SMN2-luciferase splicing reporter, luminescence, 30-36 h. Potency, µM (highest dose often 46.1 µM), for inactives: top-dose activity change, positive = activation, most hits filed as activators. hit rate 2.8% among 210,000. AID 1458; also: % of control where 0% means no effect; nearly all actives have a fitted effect of over 55% in size
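HEK293 cells carry an SMN2 minigene-luciferase reporter in which exon 7 inclusion puts luciferase in frame. Cells were seeded at 2000 cells/well, attached for 10-12 hours, then exposed to compounds for 30-36 hours at 37C before ONE-Glo luminescence.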
Rab9 promoter act: Rab9 promoter activation | Huh7 Rab9 promoter-luciferase reporter, luminescence, 24 h | Potency, µM (doses to about 9.22 µM), without a hit: at the top dose activation, negative = inhibition, most hits filed as activators | hit rate 2.8% among 320,000; also: % of control where 0% means no effect; nearly all actives have a fitted effect of over 60% in size
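Using Huh7 cells stably transfected with Rab9 promoter–luciferase, compounds were incubated 24 h at 37 °C, 5% CO2; luciferase luminescence was read 10 min after reagent addition.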
Luc counter: counter-screen: inhibitors of Kinase-Glo firefly luciferase; hit rate 0.28% among 200,000; Q27757; Potency, µM (titrated, usually from 38.3 µM), without a hit: top-dose activity change, negative = inhibition, hits mostly inhibitors; Kinase-Glo luciferase, ATP luminescence, 8 min; AID 1379; also: % is scaled to controls: 0 for no effect and ±100 for the full control effect; nearly all actives have a fitted effect of over 60% in size
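Recombinant Kinase-Glo luciferase, 10 uM ATP (linear range), luciferin; imidazole pH 7.2 / KCl / MgCl2 / Tween / BSA buffer; 8 min RT; luminescence.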
ELG1 genotoxic: genotoxicity induction in ELG1-luciferase HEK293T cells; HEK293T ELG1-luciferase reporter, luminescence, 16 h; AID 504466; Potency, µM (highest dose often 46 µM), for the others: top-dose activity change, positive = activation, usual class: activators; hit rate 1.3% among 330,000; also: % of control where 0% means no effect; nearly all actives have a fitted effect of over 60% in size
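DMSO vehicle served as control against compound-treated ELG1-luciferase HEK293T cells; exposure lasted 16 hr at 37 °C and 5% CO2, followed by ONE-Glo luminescence detection after 30 min.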
* marks the source's active call; other numbers are inactive results; ? = inconclusive; . = not tested or not shown. Calls follow the shape of the dose curve; as a rule, active = well fitted curve in the direction sought with a large enough effect; inconclusive = small, poorly fitted or top-dose-only effect, or another doubt; inactive = no such curve, though single readings can be large; an effect the other way counts as inactive or inconclusive. Potency is read from the fitted curve at half-maximal effect.

SMILES	FLuc modulator	NPC1 prom act	SMN2 splice up	Rab9 promoter act	Luc counter	ELG1 genotoxic
NC(=S)N/N=C/c1ccccc1O	2%	2%	.	-6%	.	-5%
O=C(O)/C=C/C(=O)NCCc1ccccc1	-4%	-2%	-3%	-1%	-1%	0%
Cc1ccc(-c2ccc(OCC(=O)N3CCOCC3)cc2)cc1	19µM*	16%	-2%	18%	-4%	?
COc1cccc(-c2nc(-c3ccc(Br)o3)no2)c1	0.67µM*	0.89µM*	.	0.56µM*	.	?
COc1ccc2c(CNCCc3ccccc3OC)c(C(=O)O)n(Cc3ccc(F)cc3Cl)c2c1	-11%	.	.	.	.	.
COc1ccc(Cn2c(=O)n(-c3ccc(F)c(Cl)c3)c(=O)c3c2c2cc(OC)ccc2n3C)cc1	0%	.	.	.	.	.
O=C(Nc1ccc(Cl)cc1)OCc1ccccn1	12µM*	2.5µM*	13µM*	2.2µM*	-3%	18%
CC(=O)c1cc(C(=O)Nc2cc(C)cc(C)c2)c2ccccn12	-27%	.	2%	.	.	.
CC(=O)c1c(C)[nH]c(C(=O)Nc2ccc(Cl)cc2)c1C	9.5µM*	3.2µM*	.	1.8µM*	.	0%
NC(N)=N/N=C/c1ccc(OCc2ccc(Cl)cc2)cc1	6µM*	3.5µM*	.	?	.	?
C[C@H]1[C@H](C)CC[C@]2(C(=O)O)CC[C@]3(C)C(=CCC4[C@@]5(C)C[C@@H](O)[C@H](O)[C@@](C)(CO)[C@@H]5CC[C@]43C)[C@H]12 (some centres not stated)	.	.	.	.	2%	.
Cc1cc(C)nc(NC(=O)c2cccs2)n1	0%	-4%	.	-8%	.	5%
COc1cccc(NC(=O)CSc2nnc(NC(=O)C3CC3)s2)c1	-19%	-2%	.	2%	.	0%
CCOc1ccc(NC(=O)N2CC=C(c3c[nH]c4ccccc34)CC2)cc1	-4%	.	.	.	.	.
CCCn1nc(NC(=O)c2cccs2)c2cc3ccccc3nc21	?	-6%	-22%	-16%	0%	-11%
OC1(c2ccc(Cl)cc2)CCN(Cc2nc(-c3cnccn3)no2)CC1	2%	-3%	.	12%	.	-3%
O=C(Nc1cccnc1)Nc1ccc(F)c(Cl)c1	24µM*	12%	.	12%	-7%	-8%
Cc1cccc(OCCCn2c(CO)nc3ccccc32)c1	13µM*	21%	.	?	.	5%
COC(=O)c1ccccc1NC(=O)NC1CCCC1	-5%	3%	.	1%	.	3%
Cc1ccc(CNC(=O)CCCN2C(=O)CCn3nc(-c4cn(C)c5ccccc45)cc32)cc1	-3%	.	.	.	.	.
CC(=O)c1csc(Nc2ccccc2Cl)n1	19µM*	3.2µM*	.	2.8µM*	.	?
COc1cc2c(C#N)c(N3CCOCC3)nc(N)c2c(N)n1	?	-2%	37%	-8%	-26%	18%
COc1ccc2c(c1)C(=O)[C@H](OC(=O)N[C@H](C)C1CCCCC1)[C@@H](c1ccc(OC)c(Br)c1)O2	.	.	0%	.	0%	.
O=C(Nc1cc(C(F)(F)F)ccc1Cl)c1cc(-c2ccc3c(c2)OCCO3)on1	1.7µM*	.	.	.	.	.
Cc1cc(C)c2oc(C(=O)Nc3nc4ccc(Cl)cc4s3)cc(=O)c2c1	-14%	.	1%	.	.	.
Cc1cc(C(=O)N/N=C/c2ccccc2)c(C)o1	11µM*	?	.	3.2µM*	.	?
Cc1cccc(C(=O)O/N=C2\CCCc3ccccc32)c1	0.67µM*	?	-15%	21%	-16%	-1%
COc1ccc(/C=C/C(=O)Nc2nc(C)c(C(=O)N(C)C)s2)cc1	19µM*	2%	6%	-1%	-1%	2%
